Measured values published in PubChem BioAssay (NCATS).
Records with an inconclusive call do not appear. The source made the active and inactive calls. The call rests on the fitted dose curve; in most records, active means well fitted curve in either direction with a large enough effect (not every such curve was filed as active); inconclusive means small, poorly fitted or top-dose-only effect, or another doubt; inactive means flat fitted curve, though single readings scatter.

Assay: Stat Signaling Pathway (AID 446)
Conditions: ME-180 (cervical carcinoma) SIE beta-lactamase reporter, IL-6 stimulated, 5 h; at 17.2 µM (top of the series) unless noted
Outline: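 Emission at 460 and 530 nm (excitation 405 nm) reports SIE-controlled beta-lactamase in ME-180 cells. Cells received compound with 40 pM IL-6 for 5 hrs at 37 C; data scaled between 300 pM IL-6 and 125 nM JAK-inhibitor controls.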
On the % scale 0 is the no-effect control and ±100 the full control effect.

Row | SMILES | activity, negative = inhibition
1 | Cc1c(Cl)c(C(F)(F)F)nn1CC(=O)N1CCSCC1 | 5.37% (inactive)
2 | CCOC(=O)c1c(C)[nH]c(/C(C)=N/O)c1C | -8.45% (inactive)
3 | O=c1c(C=NCCCn2ccnc2)c(-c2ccccc2)[nH]n1-c1nc2ccccc2s1 | -15.5% (inactive)
4 | O=C(C1=C(O)C(=O)N(CCN2CCOCC2)C1c1cccnc1)c1cc2ccccc2o1 (stereo not given) | 3.87% (inactive)
5 | CCCc1cc(=O)oc2c(C)c(O)c(CN3CCCCC3)cc12 | 10.7% (inactive)
6 | CCOC(=O)CC(=O)CSc1nc(N)c(C#N)c(-c2ccc(F)cc2)c1C#N | -17.8% (inactive)
7 | COC(=O)CSc1ncnc2c1sc1nc(-c3ccco3)c3c(c12)CC(C)(C)OC3 | -10.8% (inactive)
8 | Cc1cccn2c(=O)c3cc(C#N)c(=N)n(Cc4ccncc4)c3nc12 | -5.05% (inactive)
9 | CCC(NC(=O)Nn1cnnc1)(C(F)(F)F)C(F)(F)F | 5.97% (inactive)
10 | CCN(CC)CCN1C(=O)C(=O)/C(=C(/O)c2c(C)[nH]c(C(=O)OC)c2C)C1c1cccc(OC)c1 (stereo not given) | 5.49% (inactive)
11 | Cc1nc(SCC(=O)Nc2ccc3c(c2)OCO3)c(C#N)c2c1CCCC2 | -15.4% (inactive)
12 | COC(=O)C(NC(C)=O)(Nc1ccccc1)C(=O)OC | 13.2% (inactive)
13 | O=c1c(F)cn(C2CCCO2)c(=O)n1Cc1ccccc1Cl (stereo not given) | 11.6% (inactive)
14 | CCCCOc1ccc(CN(C)c2ncnc(N)n2)cc1 | 8.02% (inactive)
15 | CN1C(=O)c2c(sc3c2CCCC3)NC1c1ccccc1O (stereo not given) | -25.9% (inactive)
16 | COC(=O)C(NC(=O)c1ccco1)(Nc1ccc(Br)cn1)C(F)(F)F (stereo not given) | -13% (inactive)
17 | CCCc1nnc(NC(=O)Nc2ccccc2OC)s1 | -4.19% (inactive)
18 | Cc1cc(C)nc(CC(N)=O)n1 | -0.0254% (inactive)
19 | Cn1c(OCc2ccc3c(c2)OCO3)nc2c1c(=O)n(Cc1cccc(Cl)c1)c(=O)n2C | -6.64% (inactive)
20 | COc1ccc(NC(=O)Nc2cccc(C(=O)N3CCOCC3)c2)cc1OC | 0.00442% (inactive)

Row | SMILES | activity, negative = inhibition
21 | COc1ccccc1N(O)C1CC(=O)N(c2ccc(Br)cc2)C1=O (stereo not given) | -0.749% (inactive)
22 | COC(=O)c1cc(Br)c(=O)n(Cc2cccnc2)c1 | 9.48% (inactive)
23 | CC1(C)Cc2[nH]c(=S)c(C#N)cc2CO1 | 27.9% (inactive)
24 | CC1(C)Cc2c(sc3[nH]c(=S)n(Cc4ccco4)c(=O)c23)CO1 | -8.92% (inactive)
25 | Cc1cc(=O)oc(C)c1C(=O)NCCC1=CCCCC1 | 2.06% (inactive)
26 | CC(=O)NCCCCCCNC(C)=O | 2.41% (inactive)
27 | N#Cc1cccc(-n2c(-c3ccccc3)nnc2-c2ccccc2)c1C#N | 0.928% (inactive)
28 | CN(C)c1nc2sc3c(c2c(=O)n1C)CC(C)(C)OC3 | 10.9% (inactive)
29 | COc1cccc(Cn2c(OCC3CCCO3)nc3c2c(=O)n(C)c(=O)n3C)c1 (stereo not given) | -4.79% (inactive)
30 | CC1(C)Cc2c(sc3ncn4nc(-c5ccco5)nc4c23)CO1 | -2.67% (inactive)
31 | CCOC(=O)C1=C(C(C)=O)C(c2cccnc2)C(C#N)=C(N)O1 (stereo not given) | -12.3% (inactive)
32 | Nc1nnnn1CC(=O)OCc1cccc(Br)c1 | 12.3% (inactive)
33 | CN(C)c1cccc2c(S(=O)(=O)N3CCOCC3)cccc12 | 7.43% (inactive)
34 | COC(=O)C(C)Sc1nc2c(c(=O)n(C)c(=O)n2C)n1CCC(C)C (stereo not given) | -10.8% (inactive)
35 | NS(=O)(=O)c1cc2c(cc1Cl)NC(C1C[C@H]3C=C[C@@H]1C3)NS2(=O)=O (stereo not given in full) | -0.0433% (inactive)
36 | CC(C(=O)NC(=O)NCc1ccccc1)N1C(=O)c2ccccc2C1=O (stereo not given) | 14.7% (inactive)
37 | Cc1ccc(C(=O)C2=C(O)C(=O)N(c3ncccn3)C2c2cccc(Cl)c2)o1 (stereo not given) | -7.64% (inactive)
38 | CC(C)CC(=O)Nc1ncnc2c1C(=O)CC(C)(C)C2 | 14.7% (inactive)
39 | CCCCc1nc2sc3c(c2c(=O)[nH]1)CCC3 | -2.54% (inactive)
40 | Cc1cc(C)n(CC(=O)c2ccccc2)c(=O)c1C#N | -3.77% (inactive)
